Screens (PubChem BioAssay)
The sample as a whole holds a higher share of hits than the screen did.
Artemis endo inh = inhibitors of human Artemis endonuclease activity; 30,000 tested, 0.78% active; AID 686954; inhibition, % at 10 µM; recombinant Artemis, quenched FAM hairpin cleavage fluorescence;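 active means at 10 µM dose, at least 30% inhibition, measured as corrected fluorescence normalized to stimulator and neutral control wells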
Target sequence (Q96SD1 whole entry, looked up): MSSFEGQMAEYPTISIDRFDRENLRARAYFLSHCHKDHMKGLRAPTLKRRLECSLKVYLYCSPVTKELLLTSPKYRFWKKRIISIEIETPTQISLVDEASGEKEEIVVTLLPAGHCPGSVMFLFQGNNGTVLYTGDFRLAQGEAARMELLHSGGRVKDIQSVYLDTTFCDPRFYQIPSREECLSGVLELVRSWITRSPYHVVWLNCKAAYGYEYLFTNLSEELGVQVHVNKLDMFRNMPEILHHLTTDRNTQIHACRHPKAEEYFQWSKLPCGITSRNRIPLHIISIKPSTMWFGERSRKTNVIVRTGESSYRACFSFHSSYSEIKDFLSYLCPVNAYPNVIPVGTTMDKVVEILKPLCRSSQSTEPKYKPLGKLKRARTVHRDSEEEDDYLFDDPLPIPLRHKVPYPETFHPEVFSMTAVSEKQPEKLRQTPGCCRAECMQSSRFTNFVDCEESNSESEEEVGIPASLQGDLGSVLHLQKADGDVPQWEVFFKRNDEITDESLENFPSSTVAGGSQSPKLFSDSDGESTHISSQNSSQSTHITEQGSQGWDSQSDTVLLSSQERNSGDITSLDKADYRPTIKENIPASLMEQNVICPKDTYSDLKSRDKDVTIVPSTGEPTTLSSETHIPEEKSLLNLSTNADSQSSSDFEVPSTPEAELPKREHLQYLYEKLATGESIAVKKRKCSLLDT
Hits are given with their value; . = inactive.

SMILES	Artemis endo inh
O=C(CN1CCCC1)N/N=C/c1ccc(-c2cccc(Cl)c2)o1	.
C=CCOC(=O)C(C#N)c1nc2ccccc2nc1N1CCN(c2ccccc2OC)CC1 (stereo not given)	.
CC(=O)N(C)/C=C1\Sc2ccccc2C1=O	.
O=C(Nc1cccc2nsnc12)c1ccc(-c2cccc(Cl)c2)o1	46.1
COC(=O)c1ccccc1NC(=O)C1CCN(C(=O)c2ccc(OC)cc2)CC1	.
O=c1cc2c(nn1Cc1ccccc1Cl)-c1ccccc1CC2	.
O=C(Nc1cccc2nsnc12)c1ccc(F)cc1	.
Cc1cccc(Nc2ncc3c(n2)CC(c2ccco2)CC3=O)c1 (stereo not given)	.
Cc1cc(C)c(NC(=O)COc2ccccc2C(=O)Nc2ccc3c(c2)oc2ccccc23)c(C)c1	.
COc1ccccc1S(=O)(=O)Nc1ccc(-c2nnc3n2CCCCC3)cc1	.
C=CCOC(=O)C1=C(C)NC(SC)=C(C#N)C1c1ccc(OCC)cc1 (stereo not given)	.
O=c1cc(-c2ccccc2)nc2nc(-c3ccccc3)[nH]n12	.
O=C(CC1(O)C(=O)N(Cc2ccccc2)c2ccccc21)c1ccncc1 (stereo not given)	.
COc1cccc(CN(C(=O)c2ccco2)C(C(=O)NC2CCCC2)c2cccnc2)c1 (stereo not given)	.
Cc1cc(C)cc(N(CC(=O)NCCSc2ccccn2)S(=O)(=O)c2ccccc2)c1	.
Cc1ccc(Nc2cc(C)nc3nnnn23)cc1	.
O=C(Nc1c(Cl)cc(Cl)cc1C(=O)NCc1cccnc1)c1ccc(Cl)cc1Cl	.
CN(c1cccc(Cl)c1)S(=O)(=O)c1cccc(C(=O)NC2=NCCS2)c1	.
COc1cccc(C(CC(=O)NCc2ccco2)NS(=O)(=O)c2ccc(C)cc2)c1OC (stereo not given)	.
O=C(NCc1cccnc1)/C(=C/c1ccc(-c2cccc(Cl)c2)o1)S(=O)(=O)c1ccccc1	.
Cc1cccc(-n2c(C)cc(/C=N/n3cnnc3)c2C)c1	.
C=CCNC(=O)CC(=O)N/N=C/c1ccc(C(=O)OC)cc1	.
CCOC(=O)C1=C(c2cccc(Oc3ccccc3)c2)NC(=S)NC1C (stereo not given)	.
C=CCSC(=C(C#N)C#N)c1cc2c([nH]1)CCCC2	.
COc1ccc(C)cc1-n1c(N)c(C#N)c(C#N)c1-c1ccc(OC)c(OC)c1OC	.
SMILES	Artemis endo inh
c1ccc(-c2nc3c(ccc4ccccc43)[nH]2)nc1	44.1
CCCCC1(Cc2cccc([N+](=O)[O-])c2)C(=O)N(c2ccccc2)N(c2ccccc2)C1=O	.
CCOC(=O)C(C)n1ncn2cccc2c1=O (stereo not given)	33
O=c1cc2[nH]c3ccccc3c(=O)n2nc1-c1ccccc1	.
O=c1cc(-c2ccccc2)nc2nc(COc3ccccc3)[nH]n12	.
CSc1nc(-c2ccccc2)nn1C(=O)c1ccc(C)cc1	.
Oc1ccc2ccccc2c1C=Nc1ccccc1-c1nc2ccccc2[nH]1	.
CCCCOCCCn1c(-c2ccco2)nc2nc3ccccc3nc21	.
CCN(CC)c1ccc(NC(=O)CSc2nc3ccccc3c(=O)[nH]2)cc1	.
CSc1nnc(-c2ccccc2N=Cc2c(C)[nH]n(-c3ccc4ccccc4c3)c2=O)c(=O)[nH]1	32
CC(C)c1ccc(C(=O)CC2(O)C(=O)N(CN3CCOCC3)c3ccccc32)cc1 (stereo not given)	.
COc1ccc2nc(-c3cccc(N)c3)[nH]c2c1	.
Cc1onc(-c2ccccc2)c1C(N)=O	.
CC(=O)NCCOc1c(C)cc(S(N)(=O)=O)cc1C	.
O=C1C2ON(c3ccc(Cl)cc3)C(c3ccco3)C2C(=O)N1c1ccccc1 (stereo not given)	.
O=C(Nc1cccc2nsnc12)c1ccc2c(c1)OCO2	.
COc1cccc(C(C(=O)NC2CCCC2)N(Cc2ccc(C)cc2)C(=O)c2ccco2)c1OC (stereo not given)	.
O=C1CC(c2ccco2)Cc2nc(Nc3nc(-c4ccccc4)c4ccccc4n3)ncc21 (stereo not given)	34.2
COC(=O)CCC(=O)N1CCc2cc(S(=O)(=O)N3CCN(c4ccccc4Cl)CC3)ccc21	.
Cc1cc(OCC(=O)Nc2ccc(N3CCCC3)cc2)cc(C)c1Cl	66
COc1ccc(Br)cc1/C=N/NC(=O)c1nc(-c2ccccc2)n2c1CCCCC2	30
O=C(O)c1c(Cl)c(Cl)c(Cl)c(Cl)c1C(=O)N1CCOCC1	.
O=c1c2c(-c3ccco3)csc2nc(SCc2cn3cccnc3n2)n1-c1ccccc1	31.1
Nc1ccc2nc(-c3ccccn3)[nH]c2c1	45
Cc1[nH]c2ccccc2c1C(c1ccccn1)c1c(C)[nH]c2ccccc12	.
SMILES	Artemis endo inh
C=CCOC(=O)C(C#N)c1nc2ccccc2nc1N1CCN(Cc2ccccc2)CC1 (stereo not given)	.
Cc1cc(C(=O)N/N=C/c2cc(Br)ccc2OC(=O)c2ccccc2)n[nH]1	.
COC(=O)C(O)(CC(=O)Nc1cc(Cl)ccc1Cl)C(F)(F)F (stereo not given)	.
Cc1cc(Cl)cc(Br)c1OCCNCC(C)O (stereo not given)	30.6
Nc1[nH]n2c(=O)cc(-c3ccccc3)nc2c1N=Nc1ccccc1	47.3
COC(=O)Cn1ncn2cccc2c1=O	.
C=CCSc1nnc(-c2ccccc2N=Cc2c(C)[nH]n(-c3ccccc3)c2=O)c(=O)[nH]1	.
Clc1ccc(COc2ccccn2)cc1Cl	.
CCCCOc1[nH]c2nc(-c3ccco3)n(Cc3ccco3)c(=N)c2c1C#N	.
O=c1[nH]c2c(s1)C(c1ccco1)C1C3CCC(C3)C1S2 (stereo not given)	.
COC(=O)C1=C(C)NC(=O)NC1c1cccc(OC)c1OCc1ccccc1 (stereo not given)	.
COC(=O)c1[nH]c2cccc(Cl)c2c1NC(=O)CN(C)C1CCCCC1	.
Cc1ccc(S(=O)(=O)N2CCc3ccccc3C2CN2C(=O)c3ccccc3C2=O)cc1 (stereo not given)	.
C=CCNC(=S)NNC(=O)CCC(O)CCCCC (stereo not given)	.
Cc1ccc(NC(=O)CN2C(=O)S/C(=C\c3cccn3-c3cccc(C(=O)O)c3)C2=O)c(C)c1	32
CCOC(=O)C(C)n1cnc2c(cnn2-c2ccc(Cl)cc2)c1=O (stereo not given)	.
NNC(=O)Cn1c(SCc2ccccc2)nc2ccccc21	.
Oc1ccc2ccccc2c1/C=N/c1nc2c(s1)CCCC2	62.5
O=C(O)CC(C(=O)O)N1C(=O)/C(=C/c2ccc(-c3nc4ccccc4s3)o2)SC1=S (stereo not given)	64.3
COC(=O)c1ccc(CSc2nc3ccc(C)cc3[nH]2)o1	.
CC(=O)N(/N=C1\Sc2ccccc2C1=O)c1cccc(C)c1	36.0
Cc1cc(/C=C(\C#N)C(=O)NCc2cccs2)c(C)n1-c1ccccc1F	.
Cc1c(NC(=O)c2ccc(F)c(S(=O)(=O)N3CCOCC3)c2)c(=O)n(-c2ccccc2)n1C	.
Cc1ccc(-c2cc(C(F)F)n3ncc(C(=O)Nc4ccc(S(=O)(=O)Nc5ccccc5C)cc4)c3n2)cc1	.
O=C(Nc1ncc2c(n1)CC(c1ccco1)CC2=O)c1ccccc1 (stereo not given)	.
SMILES	Artemis endo inh
COCCCNC(=O)c1ccccc1NS(=O)(=O)c1ccc(C)cc1	.
CCCc1nnc(NC(=O)CCCN2C(=O)c3ccccc3C2=O)s1	.
Cc1ccc(NC2=C/C(=N\S(=O)(=O)c3cccs3)c3ccccc3C2=O)c(C)c1	53
CC1(C)C(=O)Nc2ccccc2N1C(=O)COC(=O)c1ccc(Cl)c(S(=O)(=O)NCc2ccccc2)c1	.
O=C(c1ccccc1)c1cc2ccccc2o1	.
CCC1CCCCN1C(=O)Cn1c(=O)oc2ccccc21 (stereo not given)	.
O=c1oc2ccccc2n1CSc1nc2ccccc2s1	.
Cc1ccc(-c2cc(C(=O)n3cnc4ccccc43)c3ccccc3n2)cc1C	.
